Reference: the supplement of paper PMC11417369
The full ranking holds about 25,000 sequences; the median of “ln(normalized median fluorescence intensity)” is about 9.7, and the highest 2% start at about 11. The entries come from a sample that favours the highest values as a whole.

What follows are sequences tested on PfAP2-HC AP2 domain (GST-tagged) (assay: gcPBM binding intensity (ln(normalized median fluorescence intensity)); higher = stronger DNA binding).
In short: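 The binding buffer was 1× PBS containing 1% milk, 0.2 mg/ml BSA, 0.5% salmon testes DNA and 0.03% Triton X-100. In it, GST-tagged P. falciparum DNA-binding domains expressed in E. coli were applied for 1 h to an Agilent 4 × 180k array of primer-extended double-stranded 36-bp intergenic genomic probes plus negative controls. Binding intensity, read with Alexa488 anti-GST antibody and a 488 nm scan, is the highest Masliner-normalised natural-log median intensity across replicate spots of either probe orientation.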

Row | Sequence | gcPBM binding intensity (ln)
1 | AATAACCACCAACACACACACATATATATATATATA [CACACA_site3540] | 10.2
2 | TTAAAATATACATAAACACACACAAAACGTTTAAGA [CACACA_site8267] | 10.4
3 | TTTTTAGAAAGACATGCATGTAATAAAAATAAATAA [TGCATGCA_site685] | 9.82
4 | TCAATAAAAAAAAACGCACACACAAATATATTCCAT [CACACA_site1223] | 11
5 | ATATATAGGTTCCCTTTTCTTTTTTTTTTTTTTTTT [CACACA_negctrl_site1159] | 9.39
6 | TGGGAGCACAGACACACACACACACCCATATATATA [CACACA_site335] | 10.5
7 | AAAACATACCTATATACACACATATAAATATAAATA [CACACA_site6956] | 10.1
8 | TATATGCTATAATATACACACATACCTATATTTATA [CACACA_site6383] | 9.94
9 | TACAAAAGCTATAACATTCACCACATTATAAAAATA [CACACA_negctrl_site1112] | 9.78
10 | TTGTTTATTTGTAAAGCTAACAAGAAATGTGAATAT [CACACA_negctrl_site931] | 9.51
11 | AAATTATAATATAATACACACATAAAAAAAAAAAAA [CACACA_site7] | 9.79
12 | CAAAAGGATAGGCACACACACACACCGATATATATA [CACACA_site8685] | 10.7
13 | CATACACAGAAACACACACACATATATATATATATA [CACACA_site4519] | 10.2
14 | AAAAAAAAAAAAAACACACACATATATATATATATA [CACACA_site1891] | 10.4
15 | AACAAATACGGACACACACACACACTAGAAAAAAAA [CACACA_site4442] | 11
16 | TATATACATAGACACCCACACACAAAAAAAAAAAAA [CACACA_site8186] | 10.2
17 | ATCAAATAGAGACACACACACCTAAACATAAAAGAA [CACACA_site7321] | 10.6
18 | AGTAAGAGGCATTAAGCATGCATATTATTATAAGCA [TGCATGCA_site237] | 9.85
19 | AAAAAAAAAAAGCACACACACATATGCGTATATATA [CACACA_site954] | 10.9
20 | TTGGCATACGGACACACACACACACCCAGACATATA [CACACA_site4492] | 10.4
21 | TAGTATCAATCTTATACATGCATAAAATAATTATAA [TGCATGCA_site1052] | 9.53
22 | TTGAGAAAAATTAATGGTACACATATTATAAGTATA [XGTACX_site6539] | 9.7
23 | ATAGAATAAATTTTGTCATTTATTCCTTATATATAA [GTGCAC_negctrl_site227] | 9.56

Row | Sequence | gcPBM binding intensity (ln)
24 | ATTAAATCTATATATACACACATGTTTGGTATATTC [CACACA_site2657] | 9.87
25 | AAAAAAAAAAAAAAAAAAAAAAAAAAAATACGAAAG [GTGCAC_negctrl_site729] | 9.46
26 | AATAGATATATAAATACACACAAACATACCTATATA [CACACA_site7823] | 10.6
27 | AAAAAAAAAAAAAAAACACACATATCTGTATTTATA [CACACA_site5760] | 9.75
28 | TAAATAAATTTATACACACACACACCCATATATATA [CACACA_site849] | 10.9
29 | AAAATACATAAACACACACACACACCGATATATATA [CACACA_site9186] | 11.6
30 | ATTATATATGTATGGTGTACTAAGAATATTTTTTTA [XGTACX_site1950] | 9.55
31 | ATGTGTATATGTTAATGTACAAATTTTGAAAATGCC [XGTACX_site2685] | 9.86
32 | AAAAAAAAAAGACACACACACATAGACCTCCAATAG [CACACA_site7646] | 10.5
33 | TAAAGGCAAACAAACACACACACATATATACCTATA [CACACA_site7078] | 10.6
34 | ATGTACTATGATAATGCATGCAATAATACATTTTTA [TGCATGCA_site318] | 9.6
35 | AAAAAACACGGACACACACACATATACATACATACA [CACACA_site5470] | 10.6
36 | AAAAAAAAAAAAAACACACACACATAGACCTCCAAT [CACACA_site3563] | 11.3
37 | AGTATACACAAACACACACACACAAAAAAAAAAAAA [CACACA_site8036] | 10.7
38 | TACAATCTAAAATACACACACACAAACATATATTTA [CACACA_site3702] | 10.7
39 | TACACCCACCAACACACACACACACTAATAAAAAAA [CACACA_site8060] | 11.3
40 | TATATTTCAGGGGGGAGTACAAATTTTTTTATATAA [XGTACX_site1600] | 10
41 | AAAAATTTGGCATACACACACACACCGACACAGACA [CACACA_site4489] | 10.5
42 | TACACAAACAGACACACACACACACGCGCACAAAAA [CACACA_site7192] | 11
43 | AAAACAAACAGACACACACACATATTTATATTTATA [CACACA_site7681] | 11
44 | TGAACACACGAGCACACACACACATCTATATTTATA [CACACA_site6607] | 11.1
45 | TATTTATTTATTTATGCATGCATGAATAATTTTTAC [TGCATGCA_site31] | 9.62
46 | AGCACGCACAGACACACACACATATTTATATTTATA [CACACA_site6291] | 10.3

Row | Sequence | gcPBM binding intensity (ln)
47 | GTATCAAAAGAATACACACACACATACATATATATA [CACACA_site3796] | 11.3
48 | ATTATTTAAATTTAACGTACGGAATAAGACATAGAT [XGTACX_site8622] | 9.79
49 | AAAAAAAAAAAATATACACACACACCGACACATAAA [CACACA_site9270] | 10.9
50 | TAAATATAAAAATGCACACACACAAAAAAAAAAAAA [CACACA_site895] | 11.4
51 | ATGTAACATAGGAAATGTACATATAAATATAATTTA [XGTACX_site6452] | 9.77
52 | TGATCAGATAGACACACACACAAAAAAAAAAAAAAA [CACACA_site7805] | 10.1
53 | TGTTTTTAAAAAAAAAAAAAATCACACCGGCAGGTA [CACACA_negctrl_site1437] | 9.49
54 | TGATAATAAGCATACACACACACACCCAAAAAAAAA [CACACA_site721] | 11.2
55 | AAAAAAAAAAGAAACACACACATATAGATTTATAAC [CACACA_site6927] | 10.9
56 | AAAAAAAAAAAAAACACACACACACGCAAATACATA [CACACA_site6474] | 11.4
57 | ATACAACAGATATATACACACATATAACAATAATAA [CACACA_site7560] | 10
58 | AATAAATTTAGACACACACACACATATAAATAAATA [CACACA_site6531] | 11.1
59 | AGCACAGACGGACACACACACACACCCACAGACACA [CACACA_site4358] | 11.4
60 | CTCCATATGAAACACACACACAAATGAAAAAAATAT [CACACA_site3018] | 11
61 | ATCAAAAGAAAACACACACACATACAGATATATATA [CACACA_site5974] | 11.2
62 | TAAAAAATAAAATAATGTACATATGAATTATATATT [XGTACX_site8398] | 9.68
63 | CATATACATAGACACACACACACATAAATAAATATA [CACACA_site6749] | 10.4
64 | TATTTATAAAAAAATACATGCATTTTTTTTTTTTTT [TGCATGCA_site65] | 9.36
65 | TGCACAAAATTATGCACACACCTAAAATTAATTTTT [CACACA_site5596] | 9.8
66 | TATAATAAATCAAATGCACACACACTAATAAAAAAA [CACACA_site7937] | 11.3
67 | ACCCATAAAAAGGATACACACACACCCACCCATATA [CACACA_site8205] | 10.6
68 | ATTATAACCATATACACACCCATATAAATAAATATA [CACACA_site6926] | 10.5
69 | ATTCATTCATATGTTACACACACACCCACCCATAAA [CACACA_site9066] | 10.1

Row | Sequence | gcPBM binding intensity (ln)
70 | AATAAGTAACAAAATACACACATATATATAATTATA [CACACA_site1837] | 10.1
71 | ATACATCAAGGACACACACACACACCCACACCCACA [CACACA_site8013] | 11.1
72 | TATGTGAATATAATCACACACAATACGGAAAGAGAC [CACACA_site7311] | 11.2
73 | TACATACATACATACACACACACATATATATATATA [CACACA_site42] | 10.2
74 | CCAATTCAAATATGCACACAAATTTGAAAACGATTA [CACACA_site3607] | 9.71
75 | ATAAACATATCAATATGTACATATTTTTGTTTGTAT [XGTACX_site7018] | 9.77
76 | CATATACACGAACACACACACATATAAATAAATATA [CACACA_site6379] | 10.6
77 | TCTCATAGTAGACACACACACACACGCACATATATA [CACACA_site6916] | 11.3
78 | ACGGACTTAAAATACACACACACCAAAAAAAAAAAA [CACACA_site7304] | 10.2
79 | ATTATAGACACGCGCACACACAACAAAAAAAAAAAA [CACACA_site9180] | 11.3
80 | TAAAAAAAAAAAAAAACACACATATAAATATTTATA [CACACA_site6702] | 9.61
81 | TTTCCTTACCCTTTCCTGGTGTAGAAATTATACTCT [TGCATGCA_negctrl_site116] | 9.61
82 | ATAGTATACAGACACACACACACACCGATATATATA [CACACA_site8511] | 10.7
83 | TTAAACTTGAAACACACACACACACCGATATAAAAA [CACACA_site4578] | 10.5
84 | GTTGTTATATAAAATTGTACATAAAAAACAAAATAT [XGTACX_site5313] | 9.66
85 | AAAAAAATAGTCTTCTTGCACTTTTTAATTTATTTT | 9.6
86 | TTATGCAATTTGTATTGTACATTCATGATATTAATA [XGTACX_site5070] | 9.53
87 | TGTATGATAACTATAGTGCATTTGGTAATTTTTCCA | 9.51
88 | TTTAAATACAGACATACACACATACACCCACATATA [CACACA_site8078] | 10.2
89 | TATAGAAGCATTCACACACACACATACATACACATA [CACACA_site1466] | 10.6
